Legend:
Experiment in all cases: PBM binding z-score (relative to random genomic background probes); higher = stronger binding; sequences stand for … in GC…GCGATTGACAGCGTAGAATGAAGG
[1] = tested on: PPARg:RXRa DBDmut IVT, anti-RXR (DBD mutation: RXRa K156A/R161A, NR concentration 270 nM, RXRa partner concentration 90 nM)
Method in brief: (§1)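 For binding z-scores, the reference was random background probes on custom Agilent 4×180K protein-binding microarrays. These arrays were incubated 1 h with ligand-free nuclear receptor dimers in PBS pH 7.4, 2% milk, 0.02% Triton X-100, 1 mM DTT, 0.2 mg/mL BSA and 0.4 mg/ml salmon testes DNA. Fluorescence was scanned after antibody detection of each partner (one per run) and regression-normalized.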

[2] = tested on: PPARg:RXRa IVT, anti-PPARg (NR concentration 270 nM, RXRa partner concentration 90 nM)
Method in brief: as §1

[3] = tested on: PPARg DBDmut:RXRa IVT, anti-PPARg (DBD mutation: PPARg1 K132A/R137A, NR concentration 270 nM, RXRa partner concentration 90 nM)
Method in brief: as §1

[4] = tested on: PPARg DBDmut IVT, anti-PPARg (DBD mutation: PPARg1 K132A/R137A, NR concentration 270 nM)
Method in brief: as §1

[5] = tested on: PPARg homodimer (NR concentration 180 nM)
Method in brief: as §1

[6] = tested on: PXR:RXRa (NR concentration 270 nM, RXRa partner concentration 90 nM)
Method in brief: as §1

[7] = tested on: PXR homodimer (NR concentration 270 nM)
Method in brief: as §1

[8] = tested on: RARa:RXR (NR concentration 270 nM, RXRa partner concentration 90 nM)
Method in brief: as §1

[9] = tested on: RARa homodimer (NR concentration 270 nM)
Method in brief: as §1

[10] = tested on: RARb:RXRa (NR concentration 270 nM, RXRa partner concentration 90 nM)
Method in brief: as §1

[11] = tested on: RARb homodimer (NR concentration 270 nM)
Method in brief: as §1

[12] = tested on: RARg:RXRa (NR concentration 270 nM, RXRa partner concentration 90 nM)
Method in brief: as §1

[13] = tested on: RARg homodimer (NR concentration 270 nM)
Method in brief: as §1

[14] = tested on: RXRa DBDmut IVT, anti-RXR (DBD mutation: RXRa K156A/R161A, NR concentration 90 nM)
Method in brief: as §1

[15] = tested on: RXRa homodimer (NR concentration 180 nM)
Method in brief: as §1

[16] = tested on: THRa:RXRa (NR concentration 90 nM, RXRa partner concentration 90 nM)
Method in brief: as §1

[17] = tested on: THRa homodimer (NR concentration 90 nM)
Method in brief: as §1

[18] = tested on: VDR:RXRa (NR concentration 270 nM, RXRa partner concentration 90 nM)
Method in brief: as §1

[19] = tested on: VDR homodimer (NR concentration 270 nM)
Method in brief: as §1

Row | Sequence | PBM binding z-score [1] | PBM binding z-score [2] | PBM binding z-score [3] | PBM binding z-score [4] | PBM binding z-score [5] | PBM binding z-score [6] | PBM binding z-score [7] | PBM binding z-score [8] | PBM binding z-score [9] | PBM binding z-score [10] | PBM binding z-score [11] | PBM binding z-score [12] | PBM binding z-score [13] | PBM binding z-score [14] | PBM binding z-score [15] | PBM binding z-score [16] | PBM binding z-score [17] | PBM binding z-score [18] | PBM binding z-score [19]
1 | TTACCAAGTTGAGCTGAGGTCGTTGATCCAACTC | -0.673 | 0.221 | -0.252 | -0.114 | -0.328 | 3.88 | 0.614 | 1.76 | -0.601 | 0.659 | 0.944 | 0.311 | 0.0622 | 0.245 | 0.839 | 4.34 | 1.77 | 2.7 | 2.04
2 | CCTCGGAGGACAACAGGAGGTCACAGCTGCCAGA | 0.582 | 1.67 | -1.61 | -1.12 | 2.8 | 4.2 | 0.604 | 4.69 | 0.924 | 3.35 | 4.25 | 4.52 | 3.89 | 0.736 | 3.9 | 3.81 | 2.24 | 3.53 | 2.42
3 | CGAACGAGGGCATGAATTGATAGCAAATGCCGAT | 2.65 | 1.53 | 0.103 | -0.47 | 0.00872 | 0.118 | -0.261 | 0.259 | -0.227 | 1.72 | 0.244 | 0.899 | 1.3 | 2.24 | 0.708 | 0.857 | -0.496 | 0.33 | 0.297
4 | TCATATAGGTAAATGCTAGGTGTAAGTCCGATCT | 3.8 | 1.94 | 0.286 | 1.15 | 0.2 | 0.655 | -0.0284 | 0.00446 | 1.01 | 0.377 | -0.036 | 0.43 | 0.124 | 1.47 | 0.608 | 0.0134 | 0.0913 | 0.772 | 0.144
5 | CGAACGAGGGCATGAGTCGATAGCAAATGCCGAT | 2.97 | 1.89 | -0.75 | -0.876 | 0.211 | 0.0627 | -0.737 | 0.1 | -0.456 | 1.81 | 0.648 | 0.901 | 1.41 | 1.99 | 0.869 | 0.888 | -0.267 | 0.359 | 0.974
6 | TCTTGTAGATCAAAGGTTAAGGAAGCCGAAGCCT | 2.14 | 3.75 | 1.3 | 0.543 | 1.02 | 2.01 | -0.532 | 2.9 | 0.593 | 2.11 | 1.55 | 1.85 | 0.852 | 0.63 | 3.15 | 1.39 | -0.169 | 1.59 | -0.0198
7 | GATACAGGGTCAAGGACAGAGTACGCGTATTGAT | 3.11 | 3.89 | 1.4 | 0.618 | 2.51 | 3.92 | 0.786 | 4.72 | 1.69 | 4.52 | 3.58 | 5.67 | 5.78 | 2.36 | 6.51 | 3.85 | 2.14 | 4.78 | 2.72
8 | TTACAAAGGTGAAGGTCGTTGATCCCTCTGTAGA | 2.62 | 3.97 | 0.246 | 0.134 | 1.47 | 2.32 | 0.241 | 2.74 | 0.198 | 3.56 | 2.91 | 3.09 | 2.66 | 0.165 | 3.13 | 2.1 | 0.228 | 2.19 | 1.08
9 | ATATGTAGGTTAAGGGTGATTCAGGTTGGTTCGC | 7.67 | 6.98 | 1.59 | 1.38 | 3.75 | 1.63 | 1.19 | 1.72 | 1.64 | 1.54 | 1.8 | 1.14 | 1.06 | 0.792 | 1.62 | 1.56 | 1.39 | 1.68 | 1.41
10 | CCTACTGGGCCACGGTCATTGATCAGTCAAAGCA | 4.71 | 5.29 | -0.475 | -0.479 | 0.397 | -0.436 | -0.0793 | -0.106 | -0.863 | 1.56 | 1.5 | 0.43 | 0.896 | -1.25 | -0.391 | 0.204 | -0.144 | -0.388 | -0.135
11 | CGAACTAGGTCATCCAGGACAGTGGATACATTGA | 7.91 | 7.98 | 1.6 | 0.738 | 2.41 | 1.89 | 1.23 | 2.52 | 1.24 | 4.03 | 3.05 | 4.08 | 4.8 | 2.01 | 2.9 | 3.74 | 1.96 | 4.5 | 2.06
12 | CCTAGCAAGCCAGGGTCACTCAAGCATTTCGCTT | -0.127 | 0.222 | -0.962 | -1.46 | 0.888 | 2.78 | 0.054 | 3.42 | -0.000742 | 2.41 | 2.62 | 2.97 | 2.62 | 0.907 | 3.86 | 3.03 | 1.1 | 2.8 | 1.69
13 | CCTACTGGGCCATCAGGTCATTAATATCAACGTT | 4.28 | 5.01 | 0.502 | 0.269 | 2.46 | 1.25 | 0.741 | 1.51 | 0.585 | 1.94 | 2.55 | 1.64 | 1.8 | 0.551 | 0.85 | 2.99 | 2.9 | 1.49 | 1.56
14 | CGTCAAAGTTCAACGTAACGTAACAGAAAGCAGC | 0.266 | 1.76 | 0.727 | 1.04 | 2.48 | 4.4 | 2.41 | 3.07 | 1.3 | 5.18 | 3.83 | 5.52 | 5.97 | 4.56 | 4.19 | 1.78 | -0.366 | 3.97 | 3.03
15 | ACTATTAGTTGACTTAGGGTAACCGATACGACGC | 0.838 | 0.626 | 1.67 | 1.36 | 0.663 | 0.483 | 0.517 | 0.73 | 0.861 | 0.582 | 0.611 | 0.744 | 0.754 | 0.853 | 0.525 | 2.77 | 1.43 | 0.225 | 0.184
